PAFAH2 inh: inhibitors of human PAFAH2 | hit rate 0.99% among 340,000 | recombinant PAFAH2, FP-rhodamine activity probe, fluorescence polarization | Q99487 | inhibition, % at 3.39 µM | AID 492956;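 active = inhibition above the mean over all tested compounds plus 3 SD, cut at about 30% in these data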;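 also: inhibitors block probe labeling of enzyme so polarization drops; 0% = enzyme with DMSO and 100% = wells lacking PAFAH2 protein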
PAFAH1B2 FP inh: PAFAH1B2 (human) inhibition; recombinant PAFAH1B2, FP-rhodamine activity probe, fluorescence polarization; hit rate 1.2% among 340,000; inhibition, % at 3.39 µM;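 active = inhibition above the mean of all tested compounds plus 3 SD, cut at about 24% in these data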;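 also: 0% = enzyme with DMSO and 100% = wells lacking PAFAH1B2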
PP5 primary: inhibitors of human protein phosphatase 5 (PP5); inhibition, % at 6.7 µM; P53041; purified PP5c, OMFP substrate fluorescence; hit rate 0.18% among 320,000;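 active = inhibition above the campaign's mean inhibition across all tested compounds plus 3 SD, cut at about 9.5% in these data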;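 also: 0% = DMSO only and 100% = 100 µM cantharidin control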
pPAFAH inh: pPAFAH (human) enzyme inhibition. recombinant pPAFAH, FP-rhodamine probe fluorescence polarization. Q13093. hit rate 1.5% among 330,000. inhibition, % at 3.39 µM;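 active = inhibition above the mean inhibition across the screen plus 3 SD, cut at about 25% in these data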;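 also: inhibitors block binding of the rhodamine activity-based probe so polarization drops; 0% = enzyme with DMSO and 100% = wells lacking pPAFAH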
Target sequence (Q13093 whole entry, looked up): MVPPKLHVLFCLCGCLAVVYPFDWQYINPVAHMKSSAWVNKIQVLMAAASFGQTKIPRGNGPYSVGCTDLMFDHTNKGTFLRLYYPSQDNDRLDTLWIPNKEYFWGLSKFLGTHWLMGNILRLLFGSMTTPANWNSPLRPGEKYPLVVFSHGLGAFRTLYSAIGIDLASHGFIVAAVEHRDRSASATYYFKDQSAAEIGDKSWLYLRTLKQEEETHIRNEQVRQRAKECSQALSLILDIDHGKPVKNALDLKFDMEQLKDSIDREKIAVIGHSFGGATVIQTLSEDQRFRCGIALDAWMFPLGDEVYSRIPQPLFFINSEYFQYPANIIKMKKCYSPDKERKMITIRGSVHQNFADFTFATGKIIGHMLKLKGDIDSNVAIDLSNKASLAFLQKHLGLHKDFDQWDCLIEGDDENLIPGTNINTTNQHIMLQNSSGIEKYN
PP1 counter: PP1-alpha (human) inhibition in PP5 counter-screen. P62136. purified PP1alpha, OMFP fluorescence. inhibition, % at 6.7 µM. hit rate 0.9% among 320,000. AID 2235;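 active = inhibition above the mean inhibition of all tested compounds plus 3 SD, computed separately for each screening campaign, cut at about 15% in these data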
PAFAH1B3 inh: PAFAH1B3 (human) inhibition | Q15102 | recombinant PAFAH1B3, FP-rhodamine probe, fluorescence polarization | inhibition, % at 3.39 µM | hit rate 0.28% among 340,000;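 active = inhibition above the screen-wide average of all tested compounds plus 3 SD, cut at about 25% in these data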;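 also: 0% = enzyme with DMSO only and 100% = wells lacking PAFAH1B3 protein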
PP1 confirm: confirmation of human PP1 phosphatase inhibitors; inhibition, % at 6.7 µM; purified PP1alpha, OMFP substrate fluorescence; hit rate 52% among 1,900; shares compounds with PP1 counter;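 active = mean PP1 inhibition above a set limit taken from the earlier primary screen, cut at about 15% in these data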
PP5 inh counter: inhibits human PP5 phosphatase in PP1 counter-screen. purified PP5c, OMFP fluorescence. hit rate 4% among 1,900. inhibition, % at 6.7 µM. AID 2360. shares compounds with PP1 counter;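 active = mean PP5 inhibition over triplicate wells above about 9.5% taken from the earlier PP1 screen, limit read from the data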
* = called active by the depositor; · = no result shown. Shown are actives, neighbours in structure and some others; about 3.4% of the full set was active somewhere.

SMILES	PAFAH2 inh	PAFAH1B2 FP inh	PP5 primary	pPAFAH inh	PP1 counter	PAFAH1B3 inh	PP1 confirm	PP5 inh counter
O=[N+]([O-])c1cc(CN2CCCC2)c2cccnc2c1O	36*	4	3	66*	18*	19	5	-1
CSCCC(NS(=O)(=O)c1c(Cl)cccc1Cl)C(=O)O (stereo unspecified)	2	-2	-6	-3	4	3	·	·
CCCCn1c(N)c(N(C(=O)CSc2nncn2-c2ccccc2)C2CCCC2)c(=O)[nH]c1=O	1	7	·	·	·	8	·	·
COCOc1ccc(C2CC(=O)c3c(OCOC)cc(OCOC)cc3O2)cc1 (stereo unspecified)	3	7	2	8	-3	1	·	·
COc1ccccc1NS(=O)(=O)c1cccc(-n2c(O)c(C=Nc3ccccc3C(=O)O)c3ccccc3c2=O)c1	83*	7	4	30*	23*	6	12	1
CCN(CC)C(=O)/C(=C/c1cn(S(=O)(=O)N(C)C)c2ccccc12)NC(=O)c1ccc(OC)cc1	-3	8	0	1	27*	-2	23*	-2
CCc1cccc(CC)c1NC(=O)COC(=O)CC1c2ccccc2CCN1S(=O)(=O)c1ccc(F)cc1 (stereo unspecified)	15	7	3	19	6	2	·	·
CC(=O)C1=C(O)C(=O)N(CCc2c[nH]c3ccccc23)C1c1ccc(C)cc1 (stereo unspecified)	4	5	4	3	26*	12	23*	-4
CC(C)C[C@@H](CN(C)N=O)N(C[C@H](Cc1ccccc1)N(CCc1ccccc1)N=O)N=O	2	3	3	6	7	-1	·	·
COc1ccc(C(=O)NCC(=O)OCC(=O)N2N=C(c3ccc(Cl)cc3)CC2c2ccco2)cc1OC (stereo unspecified)	-3	-2	3	-6	0	3	·	·
COCCN(CCOC)C(=O)c1ccc(NS(=O)(=O)c2ccc3[nH]c(=O)[nH]c3c2)cc1	-1	-2	-2	-4	0	3	·	·
Cc1nn(CC(=O)Nc2ccc(C(=O)N3CCCCC3)cc2)c(=O)c2ccccc12	3	4	5	1	23*	5	-2	0
O=C(O)c1ccc(Cl)c(NC(=S)NC(=O)c2ccccc2[N+](=O)[O-])c1	1	2	-3	0	18*	1	-3	-3
Cc1cccc([C@@H]2[C@@H]3C(=O)N(Cc4ccccc4)C(=O)[C@@H]3[C@]3(Cc4ccc(Cl)cc4)C(=O)N(c4ccc(Br)cc4)C(=O)N23)c1	-10	-4	5	1	12	9	·	·
CCc1ccc(NC(=O)Cn2ncc3c4ccccc4n(C)c3c2=O)cc1	-11	-12	-3	5	24*	-16	22*	-5
CC1CC(C)CN(CC(O)COCc2ccccc2F)C1 (stereo unspecified)	4	10	-2	0	39*	4	-4	-5
CCC(=O)Nc1ccc(N2CCOCC2)c(S(=O)(=O)Nc2ccc(OC)cc2)c1	-4	4	-2	2	0	10	·	·
CCCCc1cc(=O)oc2cc(OC(C)C(=O)NCC3CCC(C(=O)O)CC3)c(Cl)cc12 (stereo unspecified)	0	8	2	3	54*	-2	-3	-4
CC(=O)c1ccc(NC(=O)N[C@@H](CC(C)C)C(=O)O)cc1	8	-3	-3	-6	18*	4	-4	-1
O=c1cc(CSc2ccccc2)[nH]c2ccccc12	0	9	0	1	2	-11	·	·
COc1ccc(N=C2NC(=O)/C(=C/C=C/c3ccccc3)S2)cc1	1	1	-3	6	-2	-3	·	·
C#CCOCCOCCOCCNc1nc(N2CCN(C(=O)[C@H](Cc3cc4ccccc4[nH]3)n3cc([C@@H](N)C(C)CC)nn3)CC2)nc(N2CCN(C(=O)[C@H](Cc3cc4ccccc4[nH]3)n3cc([C@@H](N)Cc4ccc(O)cc4)nn3)CC2)n1 (stereo partly specified)	·	·	8	17	84*	·	78*	5
CC(C)(C)c1ccc(NC(=O)COc2ccc(-n3ccnc3)cc2)cc1	3	4	2	9	18*	11	4	-1
CCOC(=O)c1cnc(-n2nc(C)cc2C)nc1NC1CCCC1	-8	5	2	-2	22*	9	27*	1
Cc1cc(-c2ccc3c(c2)COc2c4ccccc4nn2-3)on1	-2	6	0	2	25*	6	26*	-5
SMILES	PAFAH2 inh	PAFAH1B2 FP inh	PP5 primary	pPAFAH inh	PP1 counter	PAFAH1B3 inh	PP1 confirm	PP5 inh counter
Cc1nnc(SCC(=O)N(C)c2ccccc2)n1-n1cccc1	4	1	-1	0	-2	4	·	·
Cc1ccc2nc(/N=C(\N)NC(=O)NC3CCCCC3)nc(C)c2c1	·	·	2	11	22*	·	33*	1
COc1ccc(C(=O)/C=C/Nc2cccc(C)n2)cc1OC	1	-1	0	2	35*	2	1	-3
O=CNc1c(Cl)cc2c(c1Cl)Cc1cc([N+](=O)[O-])ccc1-2	0	3	·	·	·	10	·	·
COc1ccc(CC(=O)OC(C)C(=O)NC2CCCCC2C)cc1 (stereo unspecified)	-2	1	·	·	·	-2	·	·
O=C1CCC/C=C\C[C@@H](CC(=O)N(CCO)Cc2ccccc2)C(=O)N2CCC[C@H]2CO1	10	2	·	4	·	13	·	·
NC1=CC(=O)C(=O)c2ccccc21	7	6	·	·	·	12	·	·
NS(=O)(=O)c1ccc(NNC(=O)c2ccccc2)cc1	·	·	-1	-4	-5	·	·	·
Cc1c(C)c2ccc(OCC(=O)N[C@@H](Cc3ccccc3)C(=O)O)cc2oc1=O	-3	-1	3	1	-6	7	·	·
Cc1ccc(NC(=O)COC(=O)C2(C)CC2(Cl)Cl)cc1S(=O)(=O)N1CCOCC1 (stereo unspecified)	28	-4	·	·	·	10	·	·
CCCCN(CC)S(=O)(=O)c1ccc(C(=O)Nc2nnc(-c3cccs3)o2)cc1	·	·	9	9	26*	·	18*	0
C[C@@H]1CN(S(=O)C(C)(C)C)[C@H](CCO)/C1=C\CCO (stereo partly specified)	1	8	·	·	·	2	·	·
Cc1ccc(Cn2nnc3c(=O)[nH]c(C4CCN(S(=O)(=O)c5cc(C)ccc5C)CC4)nc32)cc1	-14	-6	4	2	28*	-4	24*	4
O=C(Nc1nc(-c2ccccc2)cs1)c1ccc(=O)[nH]c1	-5	-1	3	-2	1	1	·	·
COc1ccc(CCNC(=O)Nc2ccc([N+](=O)[O-])cc2)cc1OC	6	-2	3	3	3	10	·	·
CC(=O)Nc1ccc(OC(=O)c2ccco2)cc1	4	-1	2	3	19*	-4	-5	-6

High-throughput results from PubChem.
